Measurements from PubChem BioAssay (NCI).
Compounds without any hit were thinned out: in the full panel of roughly 83,000, 20% have a hit.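 Method: cells in 96-well plates; compound added at one concentration; 48 h incubation; percent growth measured; values under 10 scored active.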 A number with no mark means an inactive call. Activity calls are given as the source filed them.

Tested on: SNB-19 CNS
Test: NCI-60 one-dose screen, 48 h (100 = growth as untreated, 0 = no growth, -100 = all killed)
Details: 10 µM unless noted

Compared with `ClCCN(CCCl)Cc1ccc(Nc2ccnc3cc(Cl)ccc23)cc1`, `O=C(N/N=C/c1ccc(N(CCCl)CCCl)cc1)c1cccc2ccccc12` is higher in growth: 60.8% for the first, 80.6% for the second.

First: N#CCCNc1ccccc1
Second: CCN1C(=O)C(=C/C=C/c2ccccc2)C(=O)N(CC)C1=O
The growth of the first is higher: 116% for the first, 69.9% for the second.

Compared with `C[C@]12CCc3sc(NCCc4ccccc4)nc3C1=CC[C@@H]1[C@@H]2CC[C@]2(C)C(=O)CC[C@@H]12`, `CC1=C2[C@@H](CC1)[C@]1(C)O[C@@](C(C)C)(C[C@H]1O)[C@H]2OC(=O)C1CC1c1ccccc1` (some centres not stated) is higher in growth: 80.2% for the first, 102% for the second.

First: Cc1cnc(/C=C/C(=O)O)cc1-c1cc2c(cc1C)C(C)(C)CCC2(C)C
Second: COc1ccc(C(=O)c2cc(OC)c(OC)c(OC)c2)cc1OC(C)=O
The growth of the first is higher: 97.4% for the first, 28.3% for the second.

Going from `C[C@@H]1CCC2[C@@H](C)[C@H](OC(=O)CCC(=O)NCCNC(=O)Cc3cc(=O)oc4cc(N(C)C)ccc34)O[C@@H]3O[C@]4(C)CC[C@@H]1C23OO4` (some centres not stated) to `COC(=O)[C@H](Cc1ccccc1)NNC(=O)c1csc([C@@H](C[C@H](C(C)C)N(C)C(=O)[C@@H](NC(=O)[C@H]2CCCCN2C)C2CC2)OC(C)=O)n1`, the growth rises from 65% to 65.2%.

Compared with `CCN(CCO)C(Cc1ccccc1)c1ccccc1` (configuration not stated), `Cc1cc(N(CCCl)CCCl)ccc1C=Nc1ccc(-c2csc(Cc3ccccc3)n2)cc1` is lower in growth: 119% for the first, 81.1% for the second.

First: COC(=O)[C@@H](C)C[C@H](Cc1ccccc1)NC(=O)c1nc([C@@H](C[C@H](C(C)C)N(C)C(=O)[C@@H](NC(=O)[C@H]2C[C@H](O)CCN2C)C(C)C)OC(C)=O)sc1C(C)C
Second: CCOC(=O)[C@@H](C)C[C@H](Cc1ccccc1)NC(=O)c1csc([C@@H](C[C@H](C(C)C)N(C)C(=O)[C@@H](NC(=O)[C@H]2C[C@H](O)CCN2C)C(C)C)OC(C)=O)n1
The growth of the first is lower: 16.5% for the first, 21.8% for the second.

First: COc1cc(C=Nc2cc(Cl)cc(Cl)c2)ccc1N(CCCl)CCCl
Second: N#CC1(C#N)C(c2ccc(N(CCCl)CCCl)cc2)OC23CCCCC2C1(C#N)C(=N)O3 (configuration not stated)
The growth of the first is higher: 89.8% for the first, 84.4% for the second.

Going from `COC(=O)[C@@H](C)C[C@H](Cc1ccccc1)NC(=O)c1csc([C@@H](C[C@H](C(C)C)N(C)C(=O)[C@@H](NC(=O)[C@H]2CCCN2C)C2CC2)OC(C)=O)n1` to `COC(=O)[C@@H](C)C[C@H](Cc1ccccc1)NC(=O)c1csc([C@@H](C[C@H](C(C)C)N(C)C(=O)[C@H](C)NC(=O)[C@H]2CCCCN2C)OC(C)=O)n1`, the growth falls from 75.6% to 27.7%.

First: Oc1ccc2c3c1OC1[C@@H](O)CC[C@@]4(O)[C@@H](C2)N(CC2CCC2)CC[C@]314 (some centres not stated)
Second: C[C@]12C[C@@H](CO)[C@H](O)C[C@@H]1CC[C@@H]1[C@@H]2CC[C@]2(C)[C@@H](O)CC[C@@H]12
The growth of the first is higher: 109% for the first, 108% for the second.

Going from `COC(=O)C12CC(NC(=O)c3csc([C@@H](C[C@H](C(C)C)N(C)C(=O)[C@@H](NC(=O)[C@H]4CCCCN4C)C(C)C)OC(C)=O)n3)(C1)C2` to `COC(=O)[C@@H](C)C[C@H](Cc1ccccc1)NC(=O)c1csc([C@@H](C[C@H](C(C)C)N(C)C(=O)C2(NC(=O)[C@H]3CCCCN3C)CC2)OC(C)=O)n1`, the growth rises from 29.1% to 68.2%.

First: CC(=O)O[C@H](C[C@H](C(C)C)N(C)C(=O)[C@@H](NC(=O)[C@H]1CCCCN1C)C(C)(C)C)c1nc(C(=O)N[C@@H](Cc2ccccc2)C[C@H](C)C(=O)O)cs1
Second: CC(=O)O[C@H](C[C@H](C(C)C)N(C)C(=O)[C@@H](NC(=O)[C@H]1CCCCN1C)C(C)C)c1cccc(C(=O)N[C@@H](Cc2ccccc2)C[C@H](C)C(=O)O)n1
The growth of the first is higher: 23.4% for the first, 22.4% for the second.

Compared with `COc1ccc(/C=C\c2cc(OC)c(OC)c(OC)c2)cc1OCC(=O)Nc1nc2ccc(F)cc2s1`, `COc1ccc(-n2c(C)nc3cc(OC)c(OC)cc3c2=O)cc1OC` is higher in growth: 72.6% for the first, 102% for the second.

Compared with `O=[N+]([O-])c1ccc([Se]C2CCCCC2Cl)c([N+](=O)[O-])c1` (configuration not stated), `COC1CC2c3ccccc3C1C(C)=[N+]2C` (configuration not stated) is higher in growth: 56.2% for the first, 100% for the second.

Compared with `O=[As](O)(O)c1ccccc1[As](=O)(O)O`, `N/C(=N/N=C/c1ccncc1)N[N+](=O)[O-]` is lower in growth: 109% for the first, 104% for the second.

Going from `CCNc1nc(Cl)nc(NCC)n1` to `Clc1ccc(CSC(Cn2ccnc2)c2ccc(Cl)cc2Cl)cc1` (configuration not stated), the growth falls from 93% to 47.3%.

`COc1ccc(C2=CC(c3ccc(OC)c(OC)c3)c3c(c4ccccc4oc3=O)O2)cc1OC` (configuration not stated) showed a growth of 17.9%.

`NC(=S)c1cn(C2OC(CO)C(O)C2O)c2ncnc(N)c12` (configuration not stated) was tested, and the growth was 9.97% (active).
With `O=C(CCCCCNC1=CC(=O)c2ccccc2C1=O)NCCC[Te]c1ccccc1` the growth was 5.42% (active).
`CN1C(=O)C23CC4(C56CC78SSC(CO)(C(=O)N7C5Nc5ccccc56)N(C)C8=O)c5ccccc5NC4N2C(=O)C1(CO)SS3` (configuration not stated) was tested, and the growth was -98.3% (active).
For `C=CC1=C[C@@H]2[C@@H]3O[C@]4(CC[C@H](O4)[C@@H](C)C[C@@H](O)C3=O)C[C@H](O)C3=NCC[C@@]32CC1`, the growth was -16.2% (active).
